JMJD2A Tudor – qHTS Assay for Inhibitors of JMJD2A-Tudor Domain; Lysine-specific demethylase 4A (Homo sapiens), O75164; AlphaScreen JMJD2A-Tudor / H3K4me3 peptide binding; Potency, µM (highest dose often 114 µM), actives largely listed as inhibitors; 390,000 compounds, 4.4% hits; AID 504339, 2011; further: nearly all actives have a fitted effect of over 50% in size
GLS inh – qHTS for Inhibitors of Glutaminase (GLS) | GLS enzymatic activity, qHTS titration | 410,000 compounds, 0.21% hits | Potency, µM (highest dose often 45.5 µM), hits mostly inhibitors | Glutaminase kidney isoform, mitochondrial (Homo sapiens), O94925
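Compounds were pin-transferred onto hKGA, after which L-glutamine (1 mM solution) and a detection mix of glutamate oxidase, HRP and Amplex Red were added. Initial and 30 min RT fluorescence reads were collected.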
L3MBTL1 block – qHTS Assay for the Inhibitors of L3MBTL1; Lethal(3)malignant brain tumor-like protein 1 (Homo sapiens), Q9Y468; AlphaScreen L3MBTL1–H3K9me1 peptide binding; Potency, µM (series often up to 57.1 µM), hits mostly inhibitors; 230,000 compounds, 0.66% hits; further: nearly all actives have a fitted effect of over 60% in size
Target sequence (Q9Y468 whole entry, looked up): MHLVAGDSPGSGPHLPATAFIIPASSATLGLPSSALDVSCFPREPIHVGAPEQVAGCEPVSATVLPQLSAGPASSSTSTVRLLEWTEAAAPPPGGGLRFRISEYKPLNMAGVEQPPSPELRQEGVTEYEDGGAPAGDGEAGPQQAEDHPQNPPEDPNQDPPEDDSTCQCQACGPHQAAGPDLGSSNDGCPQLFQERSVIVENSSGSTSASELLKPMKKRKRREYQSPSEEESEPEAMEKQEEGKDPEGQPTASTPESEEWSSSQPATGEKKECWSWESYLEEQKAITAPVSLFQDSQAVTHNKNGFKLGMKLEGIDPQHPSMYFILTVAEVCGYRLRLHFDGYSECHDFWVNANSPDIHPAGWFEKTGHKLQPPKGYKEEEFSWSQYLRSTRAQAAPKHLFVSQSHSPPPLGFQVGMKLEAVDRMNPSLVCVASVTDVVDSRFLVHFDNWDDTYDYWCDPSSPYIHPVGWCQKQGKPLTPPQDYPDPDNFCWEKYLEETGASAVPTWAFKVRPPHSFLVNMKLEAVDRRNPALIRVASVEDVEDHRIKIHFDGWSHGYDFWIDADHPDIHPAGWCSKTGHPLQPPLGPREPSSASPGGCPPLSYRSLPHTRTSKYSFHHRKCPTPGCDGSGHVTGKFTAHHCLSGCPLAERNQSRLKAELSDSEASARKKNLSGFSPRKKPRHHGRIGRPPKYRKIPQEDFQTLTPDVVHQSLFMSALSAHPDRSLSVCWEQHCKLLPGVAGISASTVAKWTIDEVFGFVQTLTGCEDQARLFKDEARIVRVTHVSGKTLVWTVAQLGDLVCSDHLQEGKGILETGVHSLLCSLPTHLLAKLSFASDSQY
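AlphaScreen assay: L3MBTL1 (50 nM final) was preincubated 30 min at room temperature with biotinylated H3(1-15)K9me1 peptide (75 nM final), then 30 min with library compounds; streptavidin donor and nickel chelate acceptor beads (10 ug/mL final) added, 30 min dark.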
G9a inh – qHTS Assay for Inhibitors of Histone Lysine Methyltransferase G9a | G9a H3K9 monomethylation, AlphaScreen, 2 h | 350,000 compounds, 8.8% hits | Potency, µM (top dose mostly 102 µM), most hits filed as inhibitors | Histone-lysine N-methyltransferase EHMT2 (Homo sapiens), Q96KQ7; further: nearly all actives have a fitted effect of over 75% in size
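AlphaScreen detection with an anti-monomethyl H3K9 antibody quantified product after a 2 h room-temperature reaction containing 500 nM biotinylated H3K9 peptide, 20 µM SAM and 20 nM enzyme, which had been preincubated 15 min with compound.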
BAZ2B block – qHTS Assay for Inhibitors of BAZ2B | AlphaScreen BAZ2B-H3K14Ac peptide displacement | Potency, µM (doses to about 114 µM), most hits filed as inhibitors | 360,000 compounds, 4.4% hits | AID 504333, 2011; further: nearly all actives have a fitted effect of over 60% in size
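AlphaScreen displacement: compounds (up to 110uM) incubated 30 min at room temperature with a preformed 50 nM BAZ2B/50 nM biotinylated H3K14Ac peptide complex in PBS pH 7.4 with Tween-20. Donor and acceptor beads at 10 ug/mL final added, 20 min light-protected before reading.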
HP1b binding inh – HTS for Inhibitors of HP1-beta Chromodomain Interactions with Methylated Histone Tails; Potency, µM (top dose mostly 114 µM), hits mostly inhibitors; 390,000 compounds, 0.56% hits; Chromobox protein homolog 1 (Homo sapiens), P83916; AlphaScreen HP1-beta / biotin-H3K9me3 peptide binding; AID 540317, 2011; further: nearly all actives have a fitted effect of over 70% in size
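AlphaScreen: HP1-beta (50 nM) preformed 30 min with biotin-H3(1-18)K9me3 peptide (50 nM) in PBS pH 7.4, 0.01% Tween-20. Compound added for 30 min at RT, then streptavidin donor/nickel chelate acceptor beads (10 ug/mL) for 30 min.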
Each line names hits and unclear results; the compound was inactive in the other large screens. An excerpt weighted towards active compounds, which were near 10% of everything screened. The call rests on the fitted dose curve; in most records, active means well fitted curve in the direction sought with a large enough effect; inconclusive means small, poorly fitted or top-dose-only effect, or another doubt; inactive means no such curve, though single readings can be large; an effect the other way counts as inactive or inconclusive.

N#Cc1nc(Nc2cc(Cl)cc(Cl)c2)nc(NC2CCCC2)n1	none (no result: GLS inh, L3MBTL1 block, G9a inh, BAZ2B block, HP1b binding inh)
CN(Cc1ccccc1)C(=O)c1cccc(NC(=O)c2nsc3ccccc23)c1	none (no result: L3MBTL1 block)
CCN1C(=O)/C(=C/C=C2/CCCN2C)OC1=S	none
CCOC(=O)Cc1csc(SCC(=O)Nc2nccs2)n1	G9a inh 50µM
CC(C)CC(=O)NCC(c1ccc2c(c1)OCO2)N1CCN(c2ccccc2F)CC1 (stereo not given)	none (no result: L3MBTL1 block)
O=C(Cn1nc(C(F)(F)F)c2c1CCCC2)Nc1ccc(F)c(Cl)c1	none (no result: L3MBTL1 block)
CNC(=S)N(CCc1c(C)[nH]c2ccc(C)cc12)Cc1ccco1	JMJD2A Tudor inconclusive, G9a inh 45µM, BAZ2B block 50µM
Cc1cc(C)c2[nH]c(=O)c(C(c3nnnn3CC3CCCO3)N3CCCC(C)C3)cc2c1 (stereo not given)	G9a inh 18µM
CC(=O)Nc1ccc(S(=O)(=O)c2cc(O)ccc2O)cc1	G9a inh 13µM, HP1b binding inh inconclusive
COc1ccccc1NC(=O)C1(C)Cc2ccccc2C(=O)O1 (stereo not given)	G9a inh 50.1µM
CC1(C)Cc2c(C#N)c(N)n(-c3ccccc3)c(=S)c2CO1	none (no result: G9a inh)
COC(=O)c1cc(C(C)=O)n2ccccc12	BAZ2B block 50µM (no result: L3MBTL1 block)
CC(C)(C)C(=O)Nc1cccc(C(=O)OCc2cc(=O)n3nc(C4CCCCC4)sc3n2)c1	none (no result: L3MBTL1 block)
CCN(CC)S(=O)(=O)c1ccc(O)c(NC(=O)c2cc(-c3cc(OC)c(OC)c(OC)c3)nc3ccccc23)c1	JMJD2A Tudor inconclusive, G9a inh 7.9µM (no result: L3MBTL1 block)
CCOC(=O)C1(CCOC)CCN(Cc2ccc3nonc3c2)CC1	none
CCCC12CN3CC(CCC)(CN(C1)C3c1ccc(OCc3ccccc3)cc1)C2=O (stereo not given)	none (no result: L3MBTL1 block)
Nc1nnc(SCC(=O)Nc2cccc(S(=O)(=O)N3CCOCC3)c2)s1	G9a inh inconclusive
O=C(O)[C@@H]1CSCN1	none (no result: JMJD2A Tudor, L3MBTL1 block, BAZ2B block, HP1b binding inh)
Cn1ccc2cc(S(=O)(=O)N3CCCN(C(=O)Nc4ccc(Br)cc4)CC3)ccc21	none (no result: L3MBTL1 block)
CCCN(C(=O)Cc1nc(N)n[nH]1)C1(C(=O)Nc2c(C)cccc2C)CCCCC1	BAZ2B block 79µM
CC1(c2ccccc2)NC(=O)N(CC(=O)Nc2ccc([N+](=O)[O-])cc2)C1=O (stereo not given)	none
CCCn1c(N2CCN(C(=O)N3CCCCC3)CC2)nc2ccccc21	G9a inh 50µM, BAZ2B block inconclusive
CCOc1ccc(OCC(=O)Nc2cc(Cl)ccc2-n2cncn2)cc1	none (no result: JMJD2A Tudor, L3MBTL1 block, G9a inh, BAZ2B block, HP1b binding inh)
COc1ccc(S(=O)(=O)N2CCN(c3ccc(F)cc3)CC2)cc1C(=O)N1CCCC1	none (no result: L3MBTL1 block)
O=C(C1=C(O)C(=O)N(CCN2CCOCC2)C1c1ccc(F)cc1)c1cccs1 (stereo not given)	G9a inh 71µM
CCOc1ccccc1CNS(=O)(=O)c1ccc(-c2coc(C)n2)cc1	JMJD2A Tudor inconclusive (no result: L3MBTL1 block)
COc1ccc(C(=O)Nc2cc(C(=O)c3ccccc3)c(C)oc2=O)cc1	JMJD2A Tudor inconclusive, G9a inh 8.9µM, BAZ2B block inconclusive, HP1b binding inh inconclusive
CN(Cc1cccs1)C(=O)CSc1nc(N)cc(N)n1	JMJD2A Tudor 79µM (no result: BAZ2B block)

High-throughput results as filed in PubChem.
